Source: PubChem (several laboratories)
Sampled rows, rich in hits. Any-hit rate of the full collection: about 2.7%.
MPTP inh – inhibitors of mitochondrial permeability transition pore; AID 602449; actives 1.4% (n = 360,000); inhibition, % at 10 µM; isolated mouse mitochondria, Ca2+ swelling absorbance, 30 min;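 active = inhibition of 50% or more, scaled per plate between neutral and stimulator controls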
SKN-1 block – blocks SKN-1 activity in C. elegans; actives 0.49% (n = 360,000); C. elegans VP596 Pgst-4::GFP/RFP ratio, acrylamide-induced, 24 h; inhibition, % at 21.8 µM;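 active = interference check ratio from 0.5 to 1.5 plus GFP to RFP signal ratio inhibition reaching or exceeding a fixed threshold, cut at about 30% in these data, passing the limit was not always enough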
CendR NRP1 mod – NRP-1/CendR interaction modulation; FAM-RPARPAR peptide binding to NRP-1, fluorescence polarization; inhibition, % at 25 µM; AID 602438; actives 0.85% (n = 360,000); O14786;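 active = inhibition or corrected inhibition above about 18%, plus a signal ratio from 0.5 to 1.5, limit read from the data, passing the limit was not always enough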
CFTR F508del cor – correctors of CFTR F508del function in bronchial epithelial cells; CFBE cells, YFP halide quenching; stimulated with forskolin plus potentiator P3; % fluorescence drop versus neutral controls; activity (quench increase), % at 7.58 µM; actives 0.36% (n = 350,000);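 active = mean added fluorescence quench of at least 8% versus neutral control, with both replicates also reaching 8%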;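 also: cells transiently co-express mutant CFTR-F508del with the halide-sensitive YFP; corrector assay measuring rescue of mutant channel to the surface after 24 h compound exposure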
ATG4B inh – inhibitors of human ATG4B cysteine protease; Q9Y4P1; AID 504462; inhibition, % at 8.33 µM; ATG4B cleavage of LC3-PLA2, NBD-HPC fluorescence, 1 h; actives 0.51% (n = 340,000); in the data active = inhibition above about 40%
Target sequence (Q9Y4P1 whole entry, looked up): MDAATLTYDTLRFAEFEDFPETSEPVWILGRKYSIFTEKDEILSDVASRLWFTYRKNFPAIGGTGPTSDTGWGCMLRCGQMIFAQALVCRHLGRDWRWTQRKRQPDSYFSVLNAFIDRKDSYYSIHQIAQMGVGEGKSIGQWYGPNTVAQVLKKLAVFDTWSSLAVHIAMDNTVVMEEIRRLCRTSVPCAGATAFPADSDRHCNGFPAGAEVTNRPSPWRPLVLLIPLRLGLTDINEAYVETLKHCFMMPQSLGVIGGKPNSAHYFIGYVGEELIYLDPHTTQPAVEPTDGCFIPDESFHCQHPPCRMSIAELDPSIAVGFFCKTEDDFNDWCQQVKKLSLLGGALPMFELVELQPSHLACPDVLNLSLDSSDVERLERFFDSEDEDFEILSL
ATG4B confirm – ATG4B (human) inhibition, single-dose confirmed; shares compounds with ATG4B inh; AID 504757; actives 92% (n = 320); inhibition, % at 8.33 µM; ATG4B protease fluorescent substrate cleavage assay; in the data active = inhibition above about 39%
PLA2 ctr – counter-screen for ATG4B inhibitors: human phospholipase A2 | AID 588402 | shares compounds with ATG4B inh | actives 66% (n = 1,600) | purified PLA2, NBD-C6-HPC fluorescence, 45 min | inhibition, % at 8.33 µM; in the data active = inhibition above about 50%
Target sequence (P04054 whole entry, looked up): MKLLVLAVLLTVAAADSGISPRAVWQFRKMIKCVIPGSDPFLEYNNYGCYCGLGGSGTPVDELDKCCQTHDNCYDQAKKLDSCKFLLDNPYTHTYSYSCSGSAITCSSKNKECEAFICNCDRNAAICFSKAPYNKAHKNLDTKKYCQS
Large screens that a line does not name were inactive (follow-up assays come after a bar, where shown).

CCC(=O)N(C)C[C@H]1Oc2cc(/C=C/c3ccccc3)ccc2S(=O)(=O)N([C@@H](C)CO)C[C@H]1C	none (no result: MPTP inh, SKN-1 block, CendR NRP1 mod, ATG4B inh)
COc1ccc(OC)c(CN(CCN2CCOCC2)C(=O)Nc2cccc(Cl)c2)c1	none (no result: CFTR F508del cor)
Cc1occc1C(=O)N1CCCC(Nc2ccc(C(C)C)cc2)C1 (stereo not given)	ATG4B inh 50 | PLA2 ctr 58
CN(c1ccccc1)c1ccc(/C=C(\CCC(=O)O)c2nc3ccccc3s2)cc1[N+](=O)[O-]	ATG4B inh 46 (no result: CFTR F508del cor) | ATG4B confirm 70 | PLA2 ctr inactive
COc1c(Br)cc(C(N)=O)cc1OCc1ccccc1	ATG4B inh 67 | PLA2 ctr 72
COc1ccc(OC)c(-c2csc(N(Cc3ccco3)C(=O)c3cccs3)n2)c1	ATG4B inh 57 (no result: CFTR F508del cor) | PLA2 ctr 72
Cc1ccc(OCc2ccc(C(=O)Nc3c(C)nn(Cc4c(F)c(F)c(F)c(F)c4F)c3C)o2)c([N+](=O)[O-])c1	ATG4B inh 67 (no result: CFTR F508del cor) | PLA2 ctr 76
Cc1nn(Cc2c(F)c(F)c(F)c(F)c2F)c(C)c1NC(=O)c1cccc(COc2ccc(Cl)cc2)c1	ATG4B inh 57 (no result: CFTR F508del cor) | PLA2 ctr 68
O=C(Nc1ccc(F)c(Cl)c1)N1CCCC1	none
CN(NC(=O)CN1C(=O)c2ccccc2C1=O)C1=NS(=O)(=O)c2ccccc21	none
OCC1(Cc2ccc(Cl)cc2)CCN(Cc2ccccc2F)CC1	none
CC1Cc2ccccc2N1C(=O)COC(=O)c1c2c(nc3ccccc13)CCCCC2 (stereo not given)	ATG4B inh 44 (no result: CFTR F508del cor) | PLA2 ctr inactive
C=CCn1c(SCC(=O)c2ccccc2)nnc1-c1cc2ccccc2o1	ATG4B inh 62 (no result: CFTR F508del cor) | PLA2 ctr 62
C[C@@H]1CC=C[C@H]2[C@H]1C(=O)N(Cc1ccccc1)[C@H]2c1ccc(-c2ccc(N(C)C)cc2)cc1F	none
OCCNc1nc(SCc2ccccc2)nc2sc3c(c12)CCC3	ATG4B inh 69 (no result: CFTR F508del cor) | PLA2 ctr 90
CCc1nnc(NS(=O)(=O)c2ccc(N/C=C\C(=O)c3ccc4ccccc4c3)cc2)s1	ATG4B inh 50 | ATG4B confirm 59 | PLA2 ctr inactive
CSc1c(CC(=O)Nc2ccccc2)n(C)c2ccccc12	none
C=CCn1c(SCc2cc(C(C)=O)ccc2OCC)nc2ccccc2c1=O	ATG4B inh 50 | ATG4B confirm 52 | PLA2 ctr inactive
CC1CCCC(NC(=O)CSc2ncnc3ccccc23)C1C (stereo not given)	none
O=C1c2ccccc2N2C(=O)c3ccccc3[C@H]2N1c1ccccc1	ATG4B inh 55 (no result: CFTR F508del cor) | PLA2 ctr 61
C[C@H]1CN([C@@H](C)CO)C(=O)c2cc(-c3ccncc3)cnc2O[C@H]1CN(C)Cc1ccc(F)cc1	none (no result: MPTP inh, SKN-1 block, CendR NRP1 mod, ATG4B inh)
C[C@@H]1CN([C@H](C)CO)C(=O)Cc2cc(NS(=O)(=O)c3ccc(Cl)cc3)ccc2O[C@@H]1CN(C)Cc1ccc(C(=O)Nc2ccccc2N)cc1	none (no result: MPTP inh, SKN-1 block, CendR NRP1 mod, ATG4B inh)
CC(C)C#Cc1ccc2c(c1)O[C@H](CN(C)C)[C@H](C)CN([C@@H](C)CO)S2(=O)=O	none (no result: MPTP inh, SKN-1 block, CendR NRP1 mod, ATG4B inh)
CCn1cc(C(=O)OCC(=O)OC2CC(C)CCC2C(C)C)c(=O)c2ccc(C)nc21 (stereo not given)	ATG4B inh 71 (no result: CFTR F508del cor) | PLA2 ctr 71
Cc1ccc(S(=O)(=O)NN=C2CCC(C(C)(C)C)CC2)cc1[N+](=O)[O-] (stereo not given)	none (no result: CFTR F508del cor)
O=C(Nc1cccc(N=Cc2cc(Br)cc(Br)c2O)c1)c1ccco1	ATG4B inh 69 (no result: CFTR F508del cor) | PLA2 ctr 60
Cc1ccc(S(=O)(=O)N(C)C[C@H]2Oc3ccc(NC(=O)CCN4CCOCC4)cc3CC(=O)N([C@H](C)CO)C[C@@H]2C)cc1	none (no result: MPTP inh, SKN-1 block, CendR NRP1 mod, ATG4B inh)
COc1ccc(S(=O)(=O)N(C)C[C@H]2Oc3c(NS(=O)(=O)c4ccc(Cl)cc4)cccc3C(=O)N([C@H](C)CO)C[C@@H]2C)cc1	none (no result: MPTP inh, SKN-1 block, CendR NRP1 mod, ATG4B inh)
CC1=Nc2cc(C(=O)N3CCCCC3)ccc2Sc2ccc(C)cc21	ATG4B inh 52 | PLA2 ctr inactive
COC(=O)COc1ccc(-c2ccc(F)cc2)cc1C=O	ATG4B inh 43 | PLA2 ctr 59
CC(=O)Nc1cccc2c1Cc1ccccc1-2	none (no result: CFTR F508del cor)
O=C1C=C(c2cccc3c2Oc2ccccc2S3)C[C@@H](c2ccc3c(c2)OCO3)C1	none (no result: MPTP inh, SKN-1 block, CendR NRP1 mod, ATG4B inh)
O=S(=O)(NCC(c1ccc2c(c1)OCO2)N1CCOCC1)c1ccc(Cl)cc1 (stereo not given)	none
CN(C)C(=O)c1ccc(-c2ccc3c(c2)[C@H]2[C@H](CCN2C(=O)C2CCCC2)[C@@H](CO)N3C)cc1	none (no result: MPTP inh, SKN-1 block, CendR NRP1 mod, ATG4B inh)
O=C(CSc1ncn[nH]1)Nc1ncc(C(F)(F)F)cc1Cl	none
CN1CCN(C(=O)C[C@H]2CC[C@H]3[C@@H](COC[C@@H](O)CN3C(=O)C3CC3)O2)CC1	none (no result: MPTP inh, SKN-1 block, CendR NRP1 mod, ATG4B inh)
COc1ccc(C(C)=O)cc1CSc1nc2ccccc2c(=O)n1-c1cccc(C)c1	ATG4B inh 79 (no result: CFTR F508del cor) | ATG4B confirm 50 | PLA2 ctr inactive
O=C(O/N=C1/CCSc2ccccc21)c1ccccc1	CendR NRP1 mod 26, ATG4B inh 42 (no result: CFTR F508del cor) | ATG4B confirm 72 | PLA2 ctr inactive
O=C(C[C@@H]1C[C@H]2c3cc(NC(=O)Cc4ccncc4)ccc3O[C@H]2[C@@H](CO)O1)NCC1CC1	none (no result: MPTP inh, SKN-1 block, CendR NRP1 mod, ATG4B inh)
CS(=O)(=O)N1CC(=O)N2[C@H](C1)[C@H](c1ccc(C#CCc3ccccc3)cc1)[C@@H]2CO	none (no result: MPTP inh, SKN-1 block, CendR NRP1 mod, ATG4B inh)
CC(C)c1ccc(NC2CCCN(C(=O)c3n[nH]c4c3CCC4)C2)cc1 (stereo not given)	ATG4B inh 55 | ATG4B confirm 60 | PLA2 ctr inactive
C/C=C/c1ccc([C@@H]2[C@@H](CNC(=O)CC3CC3)N(C(=O)CC)[C@H]2CO)cc1	none (no result: MPTP inh, SKN-1 block, CendR NRP1 mod, ATG4B inh)
O=C1CC(c2ccccc2Cl)CC(O)=C1C=Nc1ccccc1 (stereo not given)	ATG4B inh 53 (no result: CFTR F508del cor) | PLA2 ctr 53
COCCn1c(SCc2cc(C(C)=O)ccc2OC)nc2cc(Cl)ccc2c1=O	ATG4B inh 63 (no result: CFTR F508del cor) | PLA2 ctr 63
C[C@@H]1CN([C@H](C)CO)S(=O)(=O)c2ccc(-c3ccccc3)cc2O[C@H]1CN(C)C(=O)CN(C)C	none (no result: MPTP inh, SKN-1 block, CendR NRP1 mod, ATG4B inh)
CN(C)C(=O)[C@@H]1[C@@H](CO)[C@@H]2Cn3c(ccc(C4=CCCC4)c3=O)[C@H]1N2C	none (no result: MPTP inh, SKN-1 block, CendR NRP1 mod, ATG4B inh)
CC(C)NC(=O)N(C)C[C@H]1Oc2ccc(NC(=O)Nc3ccc(C(F)(F)F)cc3)cc2CC(=O)N([C@@H](C)CO)C[C@H]1C	none (no result: MPTP inh, SKN-1 block, CendR NRP1 mod, ATG4B inh)
CCC(=O)c1ccc(OCc2ccccc2)c(OC)c1	none (no result: CFTR F508del cor)
O=C1C2C3C=CC(C3)C2C(=O)N1/N=C/c1cn(Cc2ccccc2)c2ccccc12 (stereo not given)	ATG4B inh 48 (no result: CFTR F508del cor) | PLA2 ctr 57
